Measurements published in PubChem BioAssay (NCATS).
“And” between values parts separate entries of the source, which are not always exact repeats. Identical values can stand only once. Results filed as inconclusive are left out. Some compounds were tested as several samples or in several runs, with calls that do not always agree. The source made the active and inactive calls. Calls come from the whole dose curve; as a rule, active = well fitted inhibition curve with a large enough effect; inconclusive = small, poorly fitted or top-dose-only effect; inactive = flat fitted curve, though single readings scatter. Where a SMILES comes first, the peptide text is derived from it. Bridges are numbered along the chain shown (N, C = ends). [ ]: non-standard residue; d: D form. Orn = NCCC[C@H](N)C(=O)O; Mpa = O=C(O)CCS

Legend:
[1] = Drug repurposing screens with cells derived from glioblastoma tumor samples (AID 1345199); conditions: GBM patient neurospheres viability, ATP luminescence, 48 h; note: nearly all actives have a fitted effect of over 40% in size
In short: (§1)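 Four patient lines of CD133+ GBM neurospheres were screened at several concentrations; hits were retested in those lines plus three slower-growing GBM lines, using 48-hour treatment and ATP-based viability.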

astro = control astrocytes; test: as above; conditions: viability, ATP luminescence, 48 h; series mostly up to 45.9 µM
In short: as §1

[2] = at 45.9 µM (top of the series), tumour line B
[3] = at 45.9 µM (top of the series), tumour line D
[4] = at 46.1 µM (top of the series), tumour line C
% is set by controls: 0 for no effect and ±100 for the full control effect; potency is the fitted concentration of half-maximal effect.

CCC(C)C(C(=O)OCC[N+](C)(CC)CC)c1ccccc1 (stereo unspecified)
inactive: activity, negative = cell killing [1, 2] -18.7% | activity, negative = cell killing [1, 3] -27.8% | Potency (astro)
active: Potency ([1]; tumour line A) 11.2 µM

CC(C(=O)O)c1ccc(C2CCCCC2)c2ccccc12 (stereo unspecified)
inactive: activity, negative = cell killing [1, 2] -3.21% | activity, negative = cell killing [1, 3] -15.4% | activity, negative = cell killing [1, 4] -7.75% | Potency (astro)

N[C@@H](C(=O)N[C@H]1C(=O)N2C(C(=O)O)=C(Cl)CC[C@H]12)c1ccccc1
inactive: activity, negative = cell killing [1, 2] 3.07% | activity, negative = cell killing [1, 3] -6.14% | activity, negative = cell killing [1, 4] -12.4% | Potency (astro)

C=CS(=O)(=O)O
inactive: activity, negative = cell killing [1, 2] -2.55% | activity, negative = cell killing [1, 3] -4.12% | activity, negative = cell killing [1, 4] -10.9% | Potency (astro)

CN(C(=O)CO)c1c(I)c(C(=O)NCC(O)CO)c(I)c(C(=O)NCC(O)CO)c1I (stereo unspecified)
inactive: activity, negative = cell killing [1, 2] -7.14% | activity, negative = cell killing [1, 3] -10.4% | activity, negative = cell killing [1, 4] -4.09% | Potency (astro)

CO[C@@H]1[C@@H](O[C@@H]2O[C@H](C)[C@@H](O[C@H]3C[C@@](C)(O)[C@@H](OC(=O)CC(C)C)[C@H](C)O3)[C@H](N(C)C)[C@H]2O)[C@@H](CC=O)C[C@@H](C)[C@@H](O)/C=C/C=C/C[C@@H](C)OC(=O)C[C@H]1O
inactive: activity, negative = cell killing [1, 3] -21.1% | activity, negative = cell killing [1, 4] -11.8% and -30.6% | Potency (astro)
active: Potency ([1]; tumour line A) 12.6 µM

CCCCCCCCCCCCCCCC(=O)OC[C@@H](COP(=O)([O-])OCC[N+](C)(C)C)OC(=O)CCCCCCCCCCCCCCC
inactive: activity, negative = cell killing [1, 2] -16.6% | activity, negative = cell killing [1, 3] 2.92% | activity, negative = cell killing [1, 4] 0.955% | Potency (astro)

O.O=C([O-])CC([S-])C(=O)[O-].[Au+].[Na+].[Na+] (stereo unspecified)
inactive: activity, negative = cell killing [1, 2] -5.96% | activity, negative = cell killing [1, 3] 2.25% | activity, negative = cell killing [1, 4] 15.2% | Potency (astro)

CCOc1ccc(C[C@H]2NC(=O)CCSSC[C@@H](C(=O)N3CCC[C@H]3C(=O)N[C@@H](CCCN)C(=O)NCC(N)=O)NC(=O)[C@H](CC(N)=O)NC(=O)[C@H]([C@@H](C)O)NC(=O)[C@H]([C@@H](C)CC)NC2=O)cc1 ([Mpa][dY](Et)ITNCP[Orn]G-NH2; disulfide 1-6)
inactive: activity, negative = cell killing [1, 2] -9.93% | activity, negative = cell killing [1, 3] -4.59% | activity, negative = cell killing [1, 4] 3.43% | Potency (astro)

CC1(C)S[C@@H]2[C@H](NC(=O)[C@H](N)c3ccccc3)C(=O)N2[C@H]1C(=O)OCOC(=O)[C@@H]1N2C(=O)C[C@H]2S(=O)(=O)C1(C)C
inactive: activity, negative = cell killing [1, 2] -6.39% | activity, negative = cell killing [1, 3] -14.9% | activity, negative = cell killing [1, 4] -15.8% | Potency (astro)

NCCC(=O)[N-][C@@H](Cc1cnc[nH]1)C(=O)O.[Zn]
inactive: activity, negative = cell killing [1, 2] -11.4% | activity, negative = cell killing [1, 3] -14.7% | activity, negative = cell killing [1, 4] 0.418% | Potency (astro)

CCCOc1ccc2nc(NC(=O)OC)sc2c1
inactive: activity, negative = cell killing [1, 4] -26.8%
active: Potency ([1]; tumour line A) 8.91 µM | Potency ([1]; tumour line D) 10 µM | Potency (astro) 6.31 µM

O=C(Cn1c(=O)sc2ccc(Cl)cc21)N1CCN(CCO)CC1
inactive: activity, negative = cell killing [1, 2] -0.42% | activity, negative = cell killing [1, 3] -6.64% | activity, negative = cell killing [1, 4] 15.7% | Potency (astro)

CC(C)(C)NC(=O)[C@H]1CC[C@H]2[C@@H]3CC=C4C=C(C(=O)O)CC[C@]4(C)[C@H]3CC[C@]12C
inactive: activity, negative = cell killing [1, 2] -3.87% | activity, negative = cell killing [1, 3] 0.505% | activity, negative = cell killing [1, 4] -11% | Potency (astro)

CC#CCC(C)[C@H](O)/C=C/[C@@H]1[C@H]2c3cccc(CCCC(=O)O)c3O[C@H]2C[C@H]1O (stereo partly specified)
inactive: activity, negative = cell killing [1, 2] -5.83% | activity, negative = cell killing [1, 3] 2.53% | activity, negative = cell killing [1, 4] -26.2% | Potency (astro)

CCCCCCCCCCCCCCCCCC(=O)OCCO
inactive: activity, negative = cell killing [1, 2] -18.6% | activity, negative = cell killing [1, 3] -21.2% | activity, negative = cell killing [1, 4] -6.14% | Potency (astro)

O=C(CCCN1CCC(n2c(=S)[nH]c3ccccc32)CC1)c1ccc(F)cc1
inactive: activity, negative = cell killing [1, 2] -28.9% | Potency (astro)
active: Potency ([1]; tumour line A) 8.91 µM | Potency ([1]; tumour line D) 11.2 µM

Cc1ccc(C2(O)CCN(CCCC(=O)c3ccc(F)cc3)CC2)cc1
active: Potency ([1]; tumour line A) 6.31 µM | Potency ([1]; tumour line D) 12.6 µM
inactive: activity, negative = cell killing [1, 2] -26.3% | Potency (astro)

CC(=O)OC[C@H]1O[C@@H](O[C@H]2[C@H](O)[C@@H](OC(=O)c3ccccc3C(=O)O)[C@H](O)O[C@@H]2COC(C)=O)[C@H](O)[C@@H](OC(=O)c2ccccc2C(=O)O)[C@@H]1O
inactive: activity, negative = cell killing [1, 2] -10.5% | activity, negative = cell killing [1, 3] -4.26% | activity, negative = cell killing [1, 4] 6.79% | Potency (astro)
